13 molecules from PubChem BioAssay (NCI) can be followed below.

Among the test systems are NCI-H23 lung; NCI-H226 lung; NCI-H322M lung; HOP-62 NSCLC; NCI-H460 lung; HOP-92 NSCLC; NCI-H522 lung; A549/ATCC NSCLC; 786-0 renal; COLO 205 colon.
Common to all, as to assay: NCI-60 one-dose screen, 48 h (100 = growth as untreated, 0 = no growth, -100 = all killed)
What all share (conditions): 10 µM unless noted

This is part of a sample that, as a whole, favours compounds with a hit. Of some 83,000 tested, about 20% had one in any assay.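 Note: values are percent growth. 100 is the growth of untreated cells, values between 100 and 0 indicate rising inhibition; between -100 and 0 indicates cell death.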 Unmarked numbers belong to inactive results. The source made the active and inactive calls. Rule for the calls: active = growth percent below 10; inactive = the rest.

Take `CCNC(=O)c1[nH]cc(-c2ccccc2)c1-c1cc(OC)c2c(c1OC)OCO2`: the growth was 93.8% with NCI-H23 lung; 86.9% in the assay on NCI-H226 lung; 93.7% with NCI-H322M lung; 91.8% with HOP-62 NSCLC; 108% in the assay with NCI-H460 lung; 83.9% in the assay on HOP-92 NSCLC. For the same molecule, the growth in the assay on NCI-H522 lung was 93.4%; with A549/ATCC NSCLC, 96%; in the assay on 786-0 renal, 101%; in the assay on COLO 205 colon it was 111%.

As for `CCOc1nc(-c2ccccc2)cc2c(O)c(C(=O)NN)[nH]c(=O)c12`, the growth with NCI-H23 lung is 117%; in the assay on NCI-H226 lung, 105%; with NCI-H322M lung, 104%; in the assay on HOP-62 NSCLC, 123%; in the assay with NCI-H460 lung, 86.1%; with HOP-92 NSCLC it was 93.2%. For the same molecule, the growth with NCI-H522 lung was 88.5%; in the assay with A549/ATCC NSCLC, 103%; with 786-0 renal it was 97.3%; with COLO 205 colon it was 121%.

Regarding `Fc1cccc(CNc2c3ccccc3nc3ccccc23)c1F`, the growth in the assay with NCI-H23 lung was 60.6%; with NCI-H226 lung it was 72.9%; with NCI-H322M lung, 63.4%; in the assay on HOP-62 NSCLC it was 72.7%; in the assay on NCI-H460 lung, 48%; in the assay on HOP-92 NSCLC, 2.67% (active). Besides, the growth in the assay on NCI-H522 lung was 53.8%; in the assay with A549/ATCC NSCLC, 56.7%; with 786-0 renal, 65.4%; in the assay on COLO 205 colon it was 40.9%.

Regarding `Brc1ccc(-n2cc(-c3nn[nH]n3)c(-c3cccs3)n2)cc1`, the growth is 92.9% in the assay with NCI-H23 lung; 80.2% with NCI-H226 lung; 91.9% in the assay on NCI-H322M lung; 91.3% in the assay with HOP-62 NSCLC; 105% with NCI-H460 lung; 88.2% in the assay with HOP-92 NSCLC. Moreover, the growth in the assay with NCI-H522 lung is 88%; in the assay with A549/ATCC NSCLC, 89.1%; in the assay on 786-0 renal, 96.6%; in the assay on COLO 205 colon it was 117%.

For `COc1cc(OC)c2sc(-c3ccc(-n4cncc4-c4ccc(OC)c(OC)c4)cc3)nc2c1`, the growth in the assay on NCI-H23 lung was 66.1%; with NCI-H226 lung, 66.7%; with NCI-H322M lung it was 92.3%; in the assay with HOP-62 NSCLC it was 83.2%; in the assay with NCI-H460 lung it was 23.3%; in the assay with HOP-92 NSCLC, 39.4%. In addition, the growth with NCI-H522 lung was 50.5%; with A549/ATCC NSCLC, 45.6%; with 786-0 renal, 74.5%; in the assay with COLO 205 colon it was 48.3%.

On to `COC(=O)/C(CCC=C(C)C)=C1\[C@@H](OC(C)=O)C[C@@]2(C)[C@H]1C[C@@H](O)[C@H]1[C@@]3(C)CC[C@H](NCCN)[C@@H](C)[C@@H]3CC[C@@]12C`, for which the growth was 88.7% in the assay with NCI-H23 lung; 83.5% in the assay on NCI-H226 lung; 83.5% in the assay with NCI-H322M lung; 93% in the assay on HOP-62 NSCLC; 99.6% with NCI-H460 lung; 53.1% in the assay with HOP-92 NSCLC. Further, the growth in the assay with NCI-H522 lung was 86.9%; in the assay on A549/ATCC NSCLC, 88.9%; in the assay on 786-0 renal, 73.5%; in the assay with COLO 205 colon it was 80.3%.

With `CCOC(=O)C1=C(NC)OCC1=O`, the growth in the assay on NCI-H23 lung is 99.9%; with NCI-H226 lung it was 96.3%; in the assay with NCI-H322M lung it was 100%; with HOP-62 NSCLC, 100%; in the assay on NCI-H460 lung, 101%; in the assay with HOP-92 NSCLC, 83.5%. For the same molecule, the growth was 96.7% with NCI-H522 lung, 90.9% in the assay on A549/ATCC NSCLC, 106% in the assay with 786-0 renal and 112% with COLO 205 colon.

For the molecule `O=C1c2cc(Cl)ccc2S(=O)(=O)c2c(NCCCNCCO)nc3ccccc3c21`, the growth in the assay with NCI-H23 lung is 25.7%; in the assay on NCI-H226 lung it was 27.4%; in the assay on NCI-H322M lung, 73.8%; with HOP-62 NSCLC, 42.3%; in the assay with NCI-H460 lung, 22.5%; in the assay with HOP-92 NSCLC, -66% (active). Besides, the growth with NCI-H522 lung is -77.1% (active); with A549/ATCC NSCLC, 43.3%; in the assay with 786-0 renal, 2.5% (active); in the assay with COLO 205 colon, -81.2% (active).

With `C=CCn1cc(-c2nc3ccccc3s2)c2cc(-c3ccc4c5c(cccc35)C(=O)N(N)C4=O)ccc21`, the growth with NCI-H23 lung was 88.2%; in the assay on NCI-H226 lung it was 89.8%; in the assay with NCI-H322M lung, 96.9%; in the assay on HOP-62 NSCLC it was 90.2%; in the assay with NCI-H460 lung, 98.9%; in the assay on HOP-92 NSCLC, 93.7%. Besides, the growth in the assay on NCI-H522 lung was 84.9%; in the assay with A549/ATCC NSCLC it was 105%; in the assay with 786-0 renal, 99.3%; in the assay with COLO 205 colon, 109%.

As for `CN1C(=O)/C(=C/c2ccc(C(=O)Nc3ncc(Cc4ccc(Cl)cc4)s3)cc2)SC1=S`, the growth with NCI-H23 lung was 65.7%; in the assay on NCI-H226 lung it was 71.5%; in the assay on NCI-H322M lung it was 56%; in the assay on HOP-62 NSCLC, 49.7%; in the assay with NCI-H460 lung, 21.1%; with HOP-92 NSCLC it was 51.6%. The growth in the assay with NCI-H522 lung is 36.4%; with A549/ATCC NSCLC, 48.5%; in the assay on 786-0 renal, 47.5%; in the assay on COLO 205 colon, 80.3%.

For the molecule `Cc1cc2c([nH]1)CSc1cc(S(=O)(=O)c3ccccc3)c(=O)[nH]c1-2`, the growth in the assay with NCI-H23 lung is 11.4% [100 µM]; with NCI-H226 lung, 32.6% [100 µM]; with NCI-H322M lung, 47.1% [100 µM]; in the assay with HOP-62 NSCLC, 33% [100 µM]; in the assay on NCI-H460 lung, 4.49% [100 µM] (active); in the assay on HOP-92 NSCLC it was 16.3% [100 µM]. In addition, the growth was 23.3% [100 µM] with NCI-H522 lung, 52.2% [100 µM] in the assay on A549/ATCC NSCLC, 21.5% [100 µM] in the assay with 786-0 renal and -40.5% [100 µM] (active) in the assay on COLO 205 colon.

On to `O=C1c2c(c3c4ccccc4[nH]c3c3ccc4ccccc4c23)C(=O)N1CCN1CCCCC1`, for which the growth in the assay on NCI-H23 lung was 30.5%; in the assay with NCI-H226 lung, 67.5%; in the assay on NCI-H322M lung, 61.1%; with HOP-62 NSCLC, -11.9% (active); with NCI-H460 lung, 4.88% (active); in the assay on HOP-92 NSCLC it was 53%. The growth in the assay on NCI-H522 lung was 38%; in the assay with A549/ATCC NSCLC, 32.3%; in the assay with 786-0 renal, 26%; in the assay on COLO 205 colon, 47%.

Turning to `CCn1c(=S)sc2c(Nc3ccc(F)cc3)nc(-c3cccnc3)nc21`, the growth is 66.2% in the assay with NCI-H23 lung; 75.2% in the assay with NCI-H226 lung; 76.5% in the assay on NCI-H322M lung; 47.6% in the assay on HOP-62 NSCLC; 64.5% in the assay on NCI-H460 lung; 18.4% in the assay with HOP-92 NSCLC. Besides, the growth in the assay with NCI-H522 lung was 40.5%; in the assay on A549/ATCC NSCLC, 48.7%; with 786-0 renal, 20.5%; with COLO 205 colon, 72.5%.
